{"source": "the supplement of paper PMC10037445", "key": {"RAW-Dual [1]": {"system": "RAW-Dual", "test": "NF-kB SEAP reporter activity, fold change vs agonist alone; cytotoxicity flag (confluency mask): not cytotoxic; higher = enhanced NF-kB activity", "how_it_was_run": "(§1)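 Supernatant from RAW-Dual macrophages was read after 20 hours for IRF by QuantiLuc luminescence and for NF-κB by QuantiBlue absorbance at 620 nm. The cells (50,000 cells/well in DMEM, 384-well plates, 37 °C, 5% CO2) had received 50 nL of library stock by pin tool and, 1 h later, a PRR agonist. Reporter activity is expressed relative to agonist-alone wells as fold change, and wells were flagged cytotoxic if IncuCyte confluency was under 70% of agonist controls in both mask sets.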"}, "RAW-Dual [2]": {"system": "RAW-Dual", "test": "NF-kB SEAP reporter activity, fold change vs agonist alone; higher = enhanced NF-kB activity", "how_it_was_run": "as §1"}, "RAW-Dual [3]": {"system": "RAW-Dual", "test": "NF-kB SEAP reporter activity, fold change vs agonist alone; cytotoxicity flag (confluency mask): cytotoxic (confluency <70% of control); higher = enhanced NF-kB activity", "how_it_was_run": "as §1"}, "[4]": {"conditions": "agonist: ODN 1826 (TLR9) 0.5 ug/mL"}, "[5]": {"conditions": "agonist: Pam2CSK4 (TLR2/6) 0.1 ug/mL"}, "[6]": {"conditions": "agonist: Pam3CSK4 (TLR2/1) 0.1 ug/mL"}, "[7]": {"conditions": "library stock concentration (final ~1000-fold dilution): 10 mM, cytotoxicity flag (confluency mask): not cytotoxic, agonist: Imiquimod (TLR7) […]"}, "[8]": {"conditions": "library stock concentration (final ~1000-fold dilution): 10 mM, cytotoxicity flag (confluency mask): not cytotoxic, agonist: MPLA (TLR4) […]"}}, "note": "Whole data set: some 2,900 compounds, median “NF-kB SEAP reporter activity, fold change vs agonist alone” near 0.99, cut for the highest 2% near 2.6. The sample as a whole holds a higher share of the highest values than the screen did."}
{"smiles": "NCC1OC(OC2C(CO)OC(OC3C(O)C(N)CC(N)C3OC3OC(CO)C(O)C(O)C3N)C2O)C(N)C(O)C1O.O=S(=O)(O)O", "note": "(stereo not drawn) (library stock concentration (final ~1000-fold dilution): 10 mM water)", "values": [{"measurement": "NF-kB SEAP reporter activity", "setting": "RAW-Dual [1]; agonist: LPS (TLR4) 0.1 ug/mL", "value": 1.05}, {"measurement": "NF-kB SEAP reporter activity", "setting": "RAW-Dual [1]; [4]", "value": 1.24}, {"measurement": "NF-kB SEAP reporter activity", "setting": "RAW-Dual [1]; [5]", "value": 1.27}, {"measurement": "NF-kB SEAP reporter activity", "setting": "RAW-Dual [1]; [6]", "value": 1.03}]}
{"smiles": "NCC1OC(OC2C(CO)OC(OC3C(O)C(N)CC(N)C3OC3OC(CO)C(O)C(O)C3N)C2O)C(N)C(O)C1O.O=S(=O)(O)O", "note": "(stereo not drawn)", "values": [{"measurement": "NF-kB SEAP reporter activity", "setting": "RAW-Dual [2]; library stock concentration (final ~1000-fold dilution): 10 mM water, cytotoxicity flag (confluency mask): not cytotoxic, agonist: Imiquimod (TLR7) […]", "value": 0.946}, {"measurement": "NF-kB SEAP reporter activity", "setting": "RAW-Dual [2]; library stock concentration (final ~1000-fold dilution): 10 mM water, cytotoxicity flag (confluency mask): not cytotoxic, agonist: MPLA (TLR4) […]", "value": 1.03}]}
{"smiles": "CC(C)(C)NCC(O)COc1ccccc1C1CCCC1.CC(C)(C)NCC(O)COc1ccccc1C1CCCC1.O=S(=O)(O)O", "note": "(stereo not drawn) (library stock concentration (final ~1000-fold dilution): 10 mM)", "values": [{"measurement": "NF-kB SEAP reporter activity", "setting": "RAW-Dual [1]; agonist: LPS (TLR4) 0.1 ug/mL", "value": 0.844}, {"measurement": "NF-kB SEAP reporter activity", "setting": "RAW-Dual [1]; [4]", "value": 1.08}, {"measurement": "NF-kB SEAP reporter activity", "setting": "RAW-Dual [1]; [5]", "value": 0.857}, {"measurement": "NF-kB SEAP reporter activity", "setting": "RAW-Dual [1]; [6]", "value": 0.842}]}
{"smiles": "CC(C)(C)NCC(O)COc1ccccc1C1CCCC1.CC(C)(C)NCC(O)COc1ccccc1C1CCCC1.O=S(=O)(O)O", "note": "(stereo not drawn)", "values": [{"measurement": "NF-kB SEAP reporter activity", "setting": "RAW-Dual [2]; [7]", "value": 1.29}, {"measurement": "NF-kB SEAP reporter activity", "setting": "RAW-Dual [2]; [8]", "value": 1.32}]}
{"smiles": "CN1CCc2c(c3ccccc3n2Cc2ccc(C(=O)NO)cc2)C1", "note": "(library stock concentration (final ~1000-fold dilution): 10 mM)", "values": [{"measurement": "NF-kB SEAP reporter activity", "setting": "RAW-Dual [1]; agonist: LPS (TLR4) 0.1 ug/mL", "value": 1.15}, {"measurement": "NF-kB SEAP reporter activity", "setting": "RAW-Dual [1]; [4]", "value": 1.21}, {"measurement": "NF-kB SEAP reporter activity", "setting": "RAW-Dual [1]; [5]", "value": 0.779}, {"measurement": "NF-kB SEAP reporter activity", "setting": "RAW-Dual [1]; [6]", "value": 1.15}]}
{"smiles": "CN1CCc2c(c3ccccc3n2Cc2ccccc2)C1.CN1CCc2c(c3ccccc3n2Cc2ccccc2)C1.O=S(=O)(O)c1cccc2c(S(=O)(=O)O)cccc12", "note": "(library stock concentration (final ~1000-fold dilution): 2 mM)", "values": [{"measurement": "NF-kB SEAP reporter activity", "setting": "RAW-Dual [1]; agonist: LPS (TLR4) 0.1 ug/mL", "value": 1.29}, {"measurement": "NF-kB SEAP reporter activity", "setting": "RAW-Dual [1]; [4]", "value": 0.722}, {"measurement": "NF-kB SEAP reporter activity", "setting": "RAW-Dual [1]; [5]", "value": 0.952}, {"measurement": "NF-kB SEAP reporter activity", "setting": "RAW-Dual [1]; [6]", "value": 0.958}]}
{"smiles": "CN1CCc2c(c3ccccc3n2Cc2ccc(C(=O)NO)cc2)C1.Cl", "values": [{"measurement": "NF-kB SEAP reporter activity", "setting": "RAW-Dual [2]; [7]", "value": 2.44}, {"measurement": "NF-kB SEAP reporter activity", "setting": "RAW-Dual [2]; [8]", "value": 2.55}]}
{"smiles": "CN1CCc2c(c3ccccc3n2Cc2ccc(C(=O)NO)cc2)C1", "values": [{"measurement": "NF-kB SEAP reporter activity", "setting": "RAW-Dual [2]; [7]", "value": 1}, {"measurement": "NF-kB SEAP reporter activity", "setting": "RAW-Dual [2]; [8]", "value": 1.11}]}
{"smiles": "CN1CCc2c(c3ccccc3n2Cc2ccc(C(=O)NO)cc2)C1.Cl", "note": "(library stock concentration (final ~1000-fold dilution): 10 mM)", "values": [{"measurement": "NF-kB SEAP reporter activity", "setting": "RAW-Dual [1]; agonist: LPS (TLR4) 0.1 ug/mL", "value": 5.1}, {"measurement": "NF-kB SEAP reporter activity", "setting": "RAW-Dual [1]; [4]", "value": 1.71}, {"measurement": "NF-kB SEAP reporter activity", "setting": "RAW-Dual [1]; [5]", "value": 1.08}, {"measurement": "NF-kB SEAP reporter activity", "setting": "RAW-Dual [1]; [6]", "value": 1.59}]}
{"smiles": "CN1CCc2c(c3ccccc3n2Cc2ccccc2)C1.CN1CCc2c(c3ccccc3n2Cc2ccccc2)C1.O=S(=O)(O)c1cccc2c(S(=O)(=O)O)cccc12", "values": [{"measurement": "NF-kB SEAP reporter activity", "setting": "RAW-Dual [2]; library stock concentration (final ~1000-fold dilution): 2 mM, cytotoxicity flag (confluency mask): not cytotoxic, agonist: MPLA (TLR4) […]", "value": 1.15}]}
{"smiles": "CC(C)N(CCC(=O)c1ccc2ccccc2c1)Cc1ccccc1.Cl", "note": "(library stock concentration (final ~1000-fold dilution): 10 mM)", "values": [{"measurement": "NF-kB SEAP reporter activity", "setting": "RAW-Dual [3]; agonist: LPS (TLR4) 0.1 ug/mL", "value": 0.45}, {"measurement": "NF-kB SEAP reporter activity", "setting": "RAW-Dual [3]; [4]", "value": 0.518}, {"measurement": "NF-kB SEAP reporter activity", "setting": "RAW-Dual [3]; [5]", "value": 0.615}, {"measurement": "NF-kB SEAP reporter activity", "setting": "RAW-Dual [3]; [6]", "value": 0.442}]}
{"smiles": "CC(C)N(CCC(=O)c1ccc2ccccc2c1)Cc1ccccc1.Cl", "values": [{"measurement": "NF-kB SEAP reporter activity", "setting": "RAW-Dual [2]; library stock concentration (final ~1000-fold dilution): 10 mM, cytotoxicity flag (confluency mask): cytotoxic (confluency <70% of control), agonist: Imiquimod (TLR7) […]", "value": 1.07}, {"measurement": "NF-kB SEAP reporter activity", "setting": "RAW-Dual [2]; library stock concentration (final ~1000-fold dilution): 10 mM, cytotoxicity flag (confluency mask): cytotoxic (confluency <70% of control), agonist: MPLA (TLR4) […]", "value": 0.507}]}
{"smiles": "O=C(NCCO)c1cccc(-c2cc(Nc3ccc(OC(F)(F)F)cc3)ncn2)c1", "note": "(library stock concentration (final ~1000-fold dilution): 10 mM)", "values": [{"measurement": "NF-kB SEAP reporter activity", "setting": "RAW-Dual [1]; agonist: LPS (TLR4) 0.1 ug/mL", "value": 1.15}, {"measurement": "NF-kB SEAP reporter activity", "setting": "RAW-Dual [1]; [4]", "value": 0.796}, {"measurement": "NF-kB SEAP reporter activity", "setting": "RAW-Dual [1]; [5]", "value": 0.96}, {"measurement": "NF-kB SEAP reporter activity", "setting": "RAW-Dual [1]; [6]", "value": 1.03}]}
{"smiles": "O=C(NCCO)c1cccc(-c2cc(Nc3ccc(OC(F)(F)F)cc3)ncn2)c1", "values": [{"measurement": "NF-kB SEAP reporter activity", "setting": "RAW-Dual [2]; [7]", "value": 1.09}, {"measurement": "NF-kB SEAP reporter activity", "setting": "RAW-Dual [2]; [8]", "value": 1.23}]}
{"smiles": "O=C(Nc1ccc(OC(F)(F)F)cc1)c1sccc1NCc1ccnc2ccccc12", "note": "(library stock concentration (final ~1000-fold dilution): 10 mM)", "values": [{"measurement": "NF-kB SEAP reporter activity", "setting": "RAW-Dual [1]; agonist: LPS (TLR4) 0.1 ug/mL", "value": 2.86}, {"measurement": "NF-kB SEAP reporter activity", "setting": "RAW-Dual [1]; [4]", "value": 1.18}, {"measurement": "NF-kB SEAP reporter activity", "setting": "RAW-Dual [1]; [5]", "value": 0.672}, {"measurement": "NF-kB SEAP reporter activity", "setting": "RAW-Dual [1]; [6]", "value": 1.07}]}
{"smiles": "O=C(Nc1ccc(OC(F)(F)F)cc1)c1sccc1NCc1ccnc2ccccc12", "values": [{"measurement": "NF-kB SEAP reporter activity", "setting": "RAW-Dual [2]; [7]", "value": 1.77}, {"measurement": "NF-kB SEAP reporter activity", "setting": "RAW-Dual [2]; [8]", "value": 2.25}]}
{"smiles": "Cc1cc(Nc2ccc(NC(=O)c3ccc(Nc4ccnc5ccccc45)cc3)cc2)nc(N)n1", "note": "(library stock concentration (final ~1000-fold dilution): 10 mM)", "values": [{"measurement": "NF-kB SEAP reporter activity", "setting": "RAW-Dual [1]; agonist: LPS (TLR4) 0.1 ug/mL", "value": 2.34}, {"measurement": "NF-kB SEAP reporter activity", "setting": "RAW-Dual [1]; [4]", "value": 0.228}, {"measurement": "NF-kB SEAP reporter activity", "setting": "RAW-Dual [1]; [5]", "value": 0.856}, {"measurement": "NF-kB SEAP reporter activity", "setting": "RAW-Dual [1]; [6]", "value": 1.34}]}
{"smiles": "Cc1cc(Nc2ccc(NC(=O)c3ccc(Nc4ccnc5ccccc45)cc3)cc2)nc(N)n1", "values": [{"measurement": "NF-kB SEAP reporter activity", "setting": "RAW-Dual [2]; [7]", "value": 1.31}, {"measurement": "NF-kB SEAP reporter activity", "setting": "RAW-Dual [2]; [8]", "value": 2.36}]}
